# Laboratory results: PubChem BioAssay (NCI)
# About 83,000 compounds went through this panel and 20% of them were active in at least one assay; those are over-represented in the sample as a whole.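 Treatment: one concentration, 48 hours, 96-well format. Scoring: percent growth, with anything below 10 considered active.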 A number with no mark means an inactive call. Calls of active or inactive are those of the source.
# System: NCI-H226 lung
# Experiment: NCI-60 one-dose screen, 48 h (100 = growth as untreated, 0 = no growth, -100 = all killed)
# Conditions: 10 µM
# Description: Growth inhibition of the NCI-H226 human Non-Small Cell Lung tumor cell line is measured as a screen for anti-cancer activity. Cells are grown in 96 well plates and exposed to the test compound for 48 hours. Compounds are tested at a single concentration, which is 10^-5 M for most compounds. The reported endpoint is percent growth (GI% or GIPRCNT), where numbers from 0 - 100% represent growth inhibition, and numbers from -100% - 0 represent cell death. For example, a value of 40 represents 60% growth inhibition. A value of 0 means no net growth occurred over the course of the experiment. A value of -40 indicates 40% of cells at the beginning of the experiment died by the end of the experiment. A value of -100 means all cells are dead at the end of the experiment.
# NCI-60 Human Tumor Cell Lines Screen was performed using the standard one-dose NCI protocol, which is described in more detail at https://dtp.cancer.gov/discovery_development/nci-60/default.htm.
# Compounds with GIPRCNT values below 10 were considered active. Activity score was based on GIPRCNT using the following formula: […]
# Score is 0 for GIPRCNT values of 100 or above, 50 for GIPRCNT values of 0, and 100 for GIPRCNT values of -100.
row,Compound,growth
1,O=C1c2cc(S(=O)(=O)O)ccc2C(=O)c2c1cccc2[N+](=O)[O-],111%
2,Cc1ccc(C(=O)Nc2ccccc2N)cc1,74.5%
3,COc1ccc(C(=O)C2=CC(=O)C(=O)C2)cc1OC,103%
4,CCCCC(=O)N/N=C/c1cc(I)cc(I)c1O,73.3%
5,Cc1nc2cc(Nc3nc(N4CCOCC4)nc(N4CCN(C)CC4)n3)ccc2n1Cc1ccccc1,71.3%
6,CCCCCCCCCCCC(=O)[O][Sn]([CH2]CCC)([CH2]CCC)[CH2]CCC,-66% (active)
7,COc1cc(C(F)(F)F)ccc1-c1cc(-c2ccc(F)cc2)n[nH]1,81.1%
8,CON=C1C[C@]2(C[C@@H]3C[C@@H](C/C=C(\C)C[C@@H](C)/C=C/C=C4\CO[C@@H]5[C@H](O)C(C)=C[C@@H](C(=O)O3)[C@]45O)O2)O[C@H](/C(C)=C/C(C)C)[C@H]1C,72%
9,NS(=O)(=O)c1cc(Br)c2c(c1)S(=O)(=O)NCN2,113%
10,OB(O)c1ccccc1,105%
11,O=C(Nc1ccc(Cl)c(Cl)c1)OCn1ncc2ccc([N+](=O)[O-])cc21,81.3%
12,O=C(CCCCCCC(=O)Nc1ccc2c(c1)/C(=C/c1ccc[nH]1)C(=O)N2)NO,27.6%
13,Cc1nn(CC(=O)O)c2c1C(=O)CC(C)(C)C2,93.6%
14,Cc1cc(Cl)c2c(Cl)ccc(Cl)c2n1,110%
15,Cc1nc2cc(Nc3nc(Nc4ccc(F)cc4)nc(-c4cccs4)n3)ccc2n1Cc1ccccc1,65%
16,O=S(=O)(OCCO)c1ccccc1,98.1%
17,CC1(C)N=C(N)N=C(N)N1c1cccc(/C=C/C=C/c2cccc([N+](=O)[O-])c2)c1,76.9%
18,CC1(C)N=C(N)N=C(N)N1c1cccc(OCCOc2cccc([N+](=O)[O-])c2)c1,98.2%
19,Cc1ccc2c(c1)c(Sc1ccc(C(=O)NO)cc1)c1n2CN(C)CC1,-0.932% (active)
20,CSC1=CC(=O)c2ccccc2C1=O,89.2%

row,Compound,growth
1,CCN(C(=O)c1ccc2c3c(cccc13)C=C2)c1ccccc1,93.3%
2,CSc1nnc(-c2sc3nnc(-c4ccccc4)c(-c4ccccc4)c3c2O)o1,87.7%
3,O=C(COc1ccc(/C=C2\CSc3ccccc3C2=O)cc1)c1ccc(Cl)cc1,97.9%
4,COc1ccc(NC(=O)c2ccc3c(c2)nc(-c2ccc(Cl)cc2)n3-c2cc(C(C)(C)C)[nH]n2)cc1,91.5%
5,Cc1nn(-c2ccccc2)c2nc3nc4c(c(N)c3c(-c3ccc(Cl)cc3)c12)CCCC4,83.4%
6,COc1ccc(C2CC(c3cc(OC)c(OC)c(OC)c3)=NN2c2ccc(S(N)(=O)=O)cc2)cc1 (stereo not given),61.9%
7,CC(C)(C)CC(C)(C)N(CSc1ccc(Cl)cc1)CSc1ccc(Cl)cc1,45.2%
8,C=CC(=O)N1CC2(CCC(n3nc(-c4ccc(Oc5ccccc5)cc4)c4c(N)ncnc43)CC2)C1,-77.7% (active)
9,O=C(O)C[C@H](O)C[C@H](O)/C=C/c1c(C2CC2)nc2ccccc2c1-c1ccc(F)cc1,65.6%
10,NC(=O)c1cc(Cl)ccc1NC(=O)COc1ccccc1,90.5%
11,Cc1nc2cc(Nc3nc(NCCN)nc(Nc4ccc(F)cc4)n3)ccc2n1Cc1ccccc1,95.4%
12,CC(=O)Nc1ccc(S(=O)(=O)N/N=C\c2ccc(Cl)c(Cl)c2)cc1,100%
13,Cn1c(=O)c(S(=O)(=O)c2ccccc2)cc2ccc3c(cnn3-c3ccc(Cl)cc3)c21,55.6%
14,COc1nc2c(cc1S(=O)(=O)c1ccccc1)CCc1c-2cnn1-c1ccccc1Cl,51.8%
15,Clc1ccc(Nc2ccnc(N3CCN(c4ccnc5cc(Cl)ccc45)CC3)n2)cc1,62.5%
16,NC(=O)c1cc(I)ccc1NC(=O)COc1ccccc1,64.2%
17,COc1ccc(-c2nc(Nc3ccc(F)cc3)nc(Nc3ccc4c(c3)nc(C)n4Cc3ccccc3)n2)cc1,66.6%
18,CCCCCCCCCCCCCCCC[N+]1(C)CCOCC1,48.4%
19,O=C(Nc1ccc(Cl)c(Cl)c1)NC(CO)(CO)CO,97.5%
20,CCOc1ccc(/C=N\N2CCCCCC2)cc1OCC,90.7%
